# Experimental data taken from PubChem BioAssay AID431 (Sanford-Burnham Center for Chemical Genomics, 2006).
# In all, about 63,000 compounds went through this assay and about 1,100 (1.7%) were called active. Only a selection was taken, and actives are over-represented in it overall. Entries with a potency or affinity are not part of this list. Unmarked numbers belong to inactive results.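 Rule for the calls: active = compounds whose percent cytotoxicity in the single-dose primary screen, scaled between solvent and toxic-drug controls, exceeds 50; inactive = the rest.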
# Assay: cytotoxicity in KRAS-transformed pancreatic duct cells, primary screen, cell-based, fluorescence, HTS (AID 431);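 note: 0% = DMSO solvent wells and 100% = doxorubicin-treated wells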
# Details: HPDE-C7K KRASV12 cells, Alamar Blue viability, 48 h; at 10 µM; active compounds read high
row,SMILES,cytotoxicity
1,CC1N=C2c3ccccc3N=C(SCc3cc(=O)n4cc(Cl)ccc4n3)N2C1=O (stereo not drawn),5.7%
2,Cc1cccc(NC(=O)CSc2n[nH]c(-c3ccncc3)n2)c1,-6.1%
3,O=C(c1cccc(C(=O)N2CCN(c3ncccn3)CC2)c1)N1CCN(c2ncccn2)CC1,-2.4%
4,CCNC(=O)N1C(=O)C2(OCCO2)c2ccccc21,-11.6%
5,Clc1ccc(-c2nnc3sc(Cc4cccs4)nn23)c(Cl)c1,-3.4%
6,COC(=O)C1=C(C)OC(N)=C(C#N)C1C1CCCCC1 (stereo not drawn),-11.1%
7,Cc1cc(N2CCC(C(=O)Nc3ccc(F)cc3)CC2)nc(-c2ccccc2)n1,-0.7%
8,CCN(CC)c1ccc(NC(=O)c2cc(OC)cc(OC)c2)c(C)c1,59.9% (active)
9,COc1ccccc1OCC(O)Cn1c(Br)nc2c1c(=O)[nH]c(=O)n2C (stereo not drawn),-3.5%
10,COc1cc(CC(=O)Oc2ccc3c(c2)OCO3)cc(OC)c1OC,27.3%
11,CCCCOc1cc(C)nc(NCc2ccccc2)n1,-11.6%
12,CC1CCN(C(=O)CSc2nc(N)cc(N)n2)CC1,-11.1%
13,Cc1ccc(CNC(=O)c2cc3c(=O)n4ccccc4nc3n(Cc3ccco3)c2=N)cc1,98.3% (active)
14,CCCCn1c2c(c3ccccc31)CCc1nonc1-2,14.8%
15,CC(C)Oc1ccccc1C1CC(=O)Nc2cc3c(cc21)OCO3 (stereo not drawn),42.7%
16,Cc1cc(C)cc(NC(=O)CSc2nc3c(c(=O)n2C)SC(C)C3)c1 (stereo not drawn),-5.2%
17,COc1ccc(S(=O)(=O)Nc2cccc(Cl)c2)cc1OC,9.4%
18,O=C(c1ccco1)N1CCN(c2nc(C3CC3)nc3sc4c(c23)CCCC4)CC1,50.9% (active)
19,C=CCn1c(N)c(C(=O)Nc2ccccc2)c2nc3ccccc3nc21,60.6% (active)
20,COC(=O)c1ccc(OCC(=O)c2ccc(O)cc2O)cc1,0.1%
21,COc1ccccc1C1=NOC(Cn2c(=O)c3c(ncn3C)n(C)c2=O)C1 (stereo not drawn),-17.3%
22,O=S(=O)(NCCc1ccccn1)c1ccc(F)c(F)c1,-21.4%
23,O=C(/C=C/N1CCOCC1)c1coc2ccccc12,-4.5%
24,Cc1ccc(C(C)NC(=O)c2c(C)noc2C)cc1C (stereo not drawn),-2.1%
25,O=C(CCC(=O)N(c1ccccc1)C(C(=O)NC1CCCC1)c1ccncc1)Nc1cccnc1 (stereo not drawn),-0.5%
26,Cn1c(SCC(=O)N2CCN(c3ccccc3)CC2)nnc1-c1cc2ccccc2o1,10.4%

row,SMILES,cytotoxicity
1,CCOc1ccc(NC(=O)N2CCC(n3c(=O)[nH]c4ccccc43)CC2)cc1,-0.2%
2,CCN(CC)c1ccc(NC(=O)c2cnc3ccccn3c2=O)c(C)c1,3.9%
3,COC(=O)C1=C(N)Oc2cc(C)oc(=O)c2C1c1ccncc1 (stereo not drawn),-2.1%
4,O=C(CSc1nc2ccccc2c(=O)n1Cc1ccco1)NCc1ccco1,-11.8%
5,CCOc1ccc(C2=Nn3c(nnc3-c3ccccc3OC)SC2)cc1,66.6% (active)
6,Cc1nn(-c2nc3ccccc3s2)c(N)c1-c1ccccc1,5.2%
7,COC(=O)Cc1cc(=O)n(-c2nc3ccccc3s2)[nH]1,87.9% (active)
8,O=C(Cn1nnc(-c2ccc3c(c2)OCO3)n1)NCc1ccco1,-12.9%
9,COc1ccc(N2CCN(Cc3nc(N)nc(Nc4ccc(C)c(Cl)c4)n3)CC2)cc1,19.1%
10,CCC(CC)C(=O)Nc1ccccc1NC(C)=O,-16%
11,Oc1ccc2ccccc2c1C=NC12CN3CCN(CN(C3)C1)C2,0.4%
12,CCCNS(=O)(=O)c1ccc(CCC(=O)N2CCOCC2)cc1,3.7%
13,CC1CCCCN1S(=O)(=O)c1ccc(NC(=O)c2cccc(-n3cnnn3)c2)cc1 (stereo not drawn),20.3%
14,COc1ccc(NC(=O)N2CCCCC2)cc1,-3.1%
15,COc1cccc(N2CCN(Cc3nc4ccccc4c(=O)[nH]3)CC2)c1,4.2%
16,O=C(O)c1ccc(CS(=O)(=O)c2cccc(C(F)(F)F)c2)o1,0.8%
17,Cc1ccccc1-c1nn2c(-c3ccccc3)nnc2s1,11.2%
18,CC1=C(C(=O)Nc2ccccc2)C(c2ccco2)C(C#N)=C(SCC(=O)OC(C)C)N1 (stereo not drawn),49.2%
19,Cc1nc(SCC(=O)Nc2ccc(C)c(F)c2)c2oc3ccccc3c2n1,24.5%
20,COc1ccccc1N1CCN(CC(O)COc2cccc3ccccc23)CC1 (stereo not drawn),51.3% (active)
21,CSc1ccccc1NC(=O)c1cnccn1,-5.1%
22,O=C(CN1CCN(C(=O)c2ccccc2F)CC1)Nc1ccc(Br)cc1,-5.9%
23,O=C(c1ccccc1)c1nnc(-c2ccncc2)o1,-7.9%
24,COCCn1c(C)cc(C(=O)CSc2nnc(-c3cccnc3)n2-c2ccccc2F)c1C,-8%
25,Cc1n[nH]c(C)c1S(=O)(=O)Nc1ccc2c(c1)OCCO2,4.3%
26,C/C(Cl)=C\CNC(C)c1ccccc1 (stereo not drawn),-6.7%

row,SMILES,cytotoxicity
1,COc1ccccc1Oc1nc2c(c(=O)n(Cc3ccccc3F)c(=O)n2C)n1C,18.8%
2,Cc1noc(C)c1CSc1nnc(-c2ccncc2)n1-c1cccc(Cl)c1C,-13.5%
3,O=C(c1ccco1)N1c2ccccc2Sc2ccccc21,4.1%
4,O=C(NCC12CC3CC(CC(C3)C1)C2)c1nc2ncccn2n1,7.1%
5,C=C1[C@@H](C)C2[C@H](Cc3ccccc3)NC(=O)[C@]23OC(=O)CC[C@H](O)CCC[C@H](C)C/C=C/[C@H]3[C@@H]1O (stereo partly drawn),59.8% (active)
6,CCC(C)n1ncn(-c2ccc(N3CCN(c4ccc(OCC5COC(Cn6cncn6)(c6ccc(Cl)cc6Cl)O5)cc4)CC3)cc2)c1=O (stereo not drawn),68.7% (active)
7,O=C(CSc1nc2ccccc2c(=O)n1Cc1ccco1)NCc1ccccc1,58.5% (active)
8,COc1ccc(C2CCCN2C(=O)Nc2ccc(F)cc2)cc1OC (stereo not drawn),-15.2%
9,COc1ccc(-c2ccc(-c3noc(-c4ccco4)n3)c(OC)n2)cc1,9.8%
10,O=C(O)c1cccc(Nc2nc(N3CCOCC3)nc(N3CCOCC3)n2)c1,1.7%
11,CC(=O)C(C(C)=O)c1c(Cl)c(O)c(O)c2c(C(=O)c3ccccc3)coc12,76.1% (active)
12,COc1ccc(-c2oc3ncn4nc(COc5ccccc5)nc4c3c2-c2ccc(OC)cc2)cc1,57.9% (active)
13,CCN(CC)c1ccc2c(c1)OC(N)=C(C#N)C2c1cccnc1 (stereo not drawn),70.8% (active)
14,c1ccc(N2CCOCC2)c(Nc2nc3ccccc3n3cnnc23)c1,0.7%
15,CC[C@@H](C)[C@H](NC(=O)OC(C)(C)C)c1nnc(S(=O)(=O)Cc2cc(C)ccc2C)o1,46.9%
16,COc1ccc(-n2nnc3c(SCc4ccccc4)ncnc32)cc1,2.7%
17,Cc1cc(N2C(=O)C(=O)/C(=C(/O)c3ccc(F)cc3)C2c2ccc(F)cc2)no1 (stereo not drawn),16.6%
18,O=C(CC12CC3CC(CC(C3)C1)C2)N1CCOCC1,-7.8%
19,CCc1ccc(-c2nc(CN3CCC(C(=O)NCCN(CC)c4ccccc4)CC3)c(C)o2)cc1,39.2%
20,CCOC(=O)c1c(C)[nH]c(C)c1-c1ccccc1OC,-2.6%
21,COc1ccc(-n2nnnc2SCC(=O)Nc2cccc(NC(C)=O)c2)cc1OC,11.1%
22,O=C1c2ccccc2NC(c2ccccc2)N1Cc1ccco1 (stereo not drawn),-5.8%
23,COCCNC(=O)CN1CCOc2ccccc21,-4.3%
24,CCc1c(C)nc2ncnn2c1N1CCCC(C(=O)NCCc2ccccc2)C1 (stereo not drawn),2.2%
25,Oc1ccc2oc3c(c2c1/C=N/n1cnnc1)CCCC3,-21.1%
26,COc1cc(C(=O)Oc2c(CN3CCOCC3)cc(Cl)c3cccnc23)cc(OC)c1OC,18.4%

row,SMILES,cytotoxicity
1,O=C(Cn1cnc2c(nnn2Cc2ccc(Cl)cc2)c1=O)NCC1CCCO1 (stereo not drawn),-3.4%
2,CCn1c(SCC(=O)Nc2ccc(N3CCOCC3)c(Cl)c2)nnc1-c1ccc(N)cc1,3.4%
3,Oc1c(CN2CCc3ccccc3C2)cc(Cl)c2cccnc12,-1.6%
4,COC(=O)C1(CCSC)NC(c2ccccc2OC)C2C(=O)N(C)C(=O)C21 (stereo not drawn),8%
5,CCOc1ccc(C)cc1S(=O)(=O)N1CCCCC1,7.7%
6,O=C(Nc1ccc2c(c1)OCO2)c1ccc(Br)c(S(=O)(=O)N2CCCC2)c1,14.5%
7,Cc1csc(NC(=O)c2c(O)c3cccc4c3n(c2=O)CCC4)n1,-16.1%
8,CC1=C(C(=O)OCc2ccccc2)C(c2ccco2)C2=C(CC(C)(C)CC2=O)N1 (stereo not drawn),7.4%
9,CCCNC(=O)Nc1cc(OCC)c(N2CCOCC2)cc1OCC,2.8%
10,O=C(CSc1nc(-c2ccccc2)nc2c1CCCC2)N1CCOCC1,-14.2%
11,O=C(c1ccco1)N1CCN(C(=O)c2cc(-c3ccncc3)nc3ccc(Br)cc23)CC1,1.3%
12,O=C(/C=N\O)NCCCNCc1ccccc1,11%
13,NC(=O)CSc1nc2ccccc2n1-c1ccccc1,8.7%
14,C=C(C)COc1ccc(-c2nc(N)ncc2Oc2ccccc2OCC)c(O)c1,18.1%
15,O=C(O)c1oc2ccccc2c1-n1cccc1,7.2%
16,Nc1c(C(=O)NCC2CCCO2)c2nc3ccccc3nc2n1-c1ccccc1 (stereo not drawn),10.6%
17,CCOC(=O)C(NC(=O)c1ccccc1)=C1CCCCC1,-19.2%
18,CCN(C(=O)COc1ncnc2ccc(Br)cc12)C1CCS(=O)(=O)C1 (stereo not drawn),-5.5%
19,COc1cc(NC(=O)Nc2ccccc2)c(OC)cc1NC(=O)CN1CCCCC1,-3.3%
20,CC(C)c1ccc(NC(=O)NC2CCCCC2)cc1,52.6% (active)
21,C=CCNC(=O)c1c(N)n(-c2cccc(S(N)(=O)=O)c2)c2nc3ccccc3nc12,8.3%
22,COc1ccc(C(=O)CSc2nnc(-c3cc4ccccc4cc3O)n2Cc2ccco2)cc1,66.1% (active)
23,COc1ccc(-c2cc(-c3ccccc3O)[nH]n2)cc1OC,61.1% (active)
24,Cn1c(-c2ccccc2)cnc1SCC(=O)NCc1ccco1,-16.1%
25,O=C(CN1CCN(S(=O)(=O)c2ccc(F)cc2)CC1)Nc1ccc2c(c1)OCO2,0.6%
